# Source: PubChem BioAssay AID1222 (Sanford-Burnham Center for Chemical Genomics, 2008)
# Among all 190,000 compounds or so, fewer than 10 were called active.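 How the source made its calls: active means EC50 below 50 µM in the dose-response confirmation; inactive means the rest.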 A selection follows. Measured potencies and affinities stand elsewhere.
# Experiment: rescue of cells from ER stress-induced death, primary screen, 384-well, CSM14.1, thapsigargin, ATP luminescence (AID 1222);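 further: death triggered by thapsigargin at about 15 µM added after 2 h compound pretreatment; cell ATP read after overnight thapsigargin exposure of roughly 18 to 22 hours; reference of the scale not given here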
# Settings: CSM14.1 thapsigargin-induced death rescue, at 20 µM, active compounds read high
row,SMILES,cellular ATP content (survival)
1,CCCOC(=O)CN1C(=O)c2ccccc2C1=O,-2.4% (inactive)
2,Cc1ccc(S(=O)(=O)N(CC(=O)N/N=C/c2cccc(Cl)c2)c2cccc3cccnc23)cc1,4.7% (inactive)
3,CCC(Sc1nc(N)cc(=O)[nH]1)C(=O)Nc1cc(C)on1 (centres undefined),1.6% (inactive)
4,COc1ccc(NC(=O)c2ccccc2NC(=O)CSc2ccc(C)cc2)cc1,4% (inactive)
5,Cc1ccc(C(=O)NNC2CC(=O)N(c3ccc4c(c3)OCCO4)C2=O)cc1 (centres undefined),-0.8% (inactive)
6,NC(N)=NC(N)=Nc1ccc(SC(F)(F)F)cc1,0.3% (inactive)
7,COc1ccccc1-c1noc(CCC(=O)Nc2cc(C(F)(F)F)ccc2Cl)n1,1% (inactive)
8,O=C(Nc1cccc(-c2cn3cccnc3n2)c1)Nc1ccccc1F,-0.8% (inactive)
9,O=C(NNS(=O)(=O)c1ccccc1)c1ccc(S(=O)(=O)N2CCCCC2)cc1,-2.8% (inactive)
10,CSc1ccc(C(C(C(=O)c2cccs2)N2CCOCC2)N2CCOCC2)cc1 (centres undefined),-1.7% (inactive)
11,CCCn1c(=O)c2ccccc2n2c(SCC(=O)NCc3cccs3)nnc12,2.6% (inactive)
12,COC(=O)C1=C(N)Oc2cc(C)n(Cc3cccnc3)c(=O)c2C1c1cc(OC)ccc1OC (centres undefined),-3.1% (inactive)
13,O=C(COc1ncnc2scc(-c3ccccc3)c12)NC1CCCc2ccccc21 (centres undefined),-2.4% (inactive)
14,O=c1ccccn1CCOc1ccccc1Cl,0.2% (inactive)
15,CCOC(=O)C1C(=O)C=C(c2ccc(Br)cc2)CC1c1ccco1 (centres undefined),0.2% (inactive)
16,C[C@@H]1NC(=O)c2cc([N+](=O)[O-])cc(I)c2NCCCC[C@@H](C(N)=O)NC(=O)[C@H](CCC(=O)O)NC1=O,6.5% (inactive)
17,Cc1cc(C)n2nc(-c3ccsc3-n3c(C)ccc3C)cc2n1,6% (inactive)
18,Cn1c(=NC(=O)C2CCN(S(=O)(=O)c3cccs3)CC2)sc2ccccc21,-0.7% (inactive)
19,COC(=O)COc1ccc(S(=O)(=O)N2CCc3ccccc3C2)cc1C,-0.7% (inactive)
20,Cc1ccc(C(=O)/C=C/c2ccc(F)cc2)o1,-13.2% (inactive)

row,SMILES,cellular ATP content (survival)
1,O=C(O)CCCn1cc(NC(=O)c2cc(F)c(F)cc2Cl)cn1,-2.1% (inactive)
2,COc1ccccc1CNC(=O)CCNC(=O)Cn1cnc2ccccc2c1=O,0.7% (inactive)
3,CC1(C)CC(=O)C2=C(C1)NC(=O)CC2c1cc2c(cc1Br)OCO2 (centres undefined),-0.1% (inactive)
4,O=C(N/N=C/c1ccncc1)NC1CCCCC1,-0.5% (inactive)
5,COc1cc(C(=O)Nc2cccc(-c3cn4cccnc4n3)c2)cc(OC)c1OC,-2% (inactive)
6,O=C1c2ccccc2C(=O)C1C1=Nc2ccccc2NC(c2ccccc2)C1 (centres undefined),4.7% (inactive)
7,Nc1ccc(Cc2nc3cc4ccccc4cc3[nH]2)cc1,-1.5% (inactive)
8,CCc1cccc(C)c1NC(=S)N(Cc1cccnc1)Cc1ccco1,-2.7% (inactive)
9,O=C(COc1ccc(Cl)cc1)N1CCN(C(=O)Cc2ccccc2)CC1,5.3% (inactive)
10,CCOC(=O)N1CCN(C(=O)c2cnn3ccccc23)CC1,2.2% (inactive)
11,O=C(N/N=C/c1cccc(Oc2ccccc2)c1)c1ccccc1Br,0% (inactive)
12,Cc1cccc(-n2cnc3cc(C(=O)N4CCc5ccccc54)ccc32)c1,-2.1% (inactive)
13,Cc1[nH]nc(Nc2ccc(O)cc2)c1[N+](=O)[O-],-1.1% (inactive)
14,O=C(/C=C/c1ccco1)OCn1nnc2ccccc2c1=O,-0.7% (inactive)
15,Cc1cccc(-c2ncc(CN3CCN(CCC(C)C)C(CCO)C3)cn2)c1 (centres undefined),0.8% (inactive)
16,COc1ccc(C2N(c3ccc(OC)cc3)C(=S)N3CCCN23)cc1 (centres undefined),3.3% (inactive)
17,COc1ccccc1NC(=S)N(Cc1ccc(C)cc1)Cc1cccnc1,2.6% (inactive)
18,Cc1ccc(C(=O)NNC(=O)CSc2nnc(-c3ccccc3)n2Cc2ccccc2)cc1,-1.4% (inactive)
19,O=C(CSc1ncnc2nc[nH]c12)N1CCN(c2ccccc2)CC1,0.6% (inactive)
20,CC1CCN(CCC(=O)N/N=C/c2ccc([N+](=O)[O-])cc2)CC1,-1.3% (inactive)

row,SMILES,cellular ATP content (survival)
1,CC(C)C(=O)c1cn(CC(=O)N2CCCc3ccccc32)c2ccccc12,0.1% (inactive)
2,O=C(NC1CCCCC1)C(c1ccc2ncccc2c1)N(Cc1ccc(F)cc1)C(=O)c1cccs1 (centres undefined),-1.3% (inactive)
3,O=C(CCCC(=O)N(c1ccc2c(c1)OCCO2)C(C(=O)NC1CCCCC1)c1ccc(F)cc1)Nc1ccccn1 (centres undefined),-0.3% (inactive)
4,COc1ccc(C(C(=O)NC2CCCCC2)N(C(=O)CCCC(=O)Nc2ccccn2)c2ccc3c(c2)OCCO3)cc1 (centres undefined),3.5% (inactive)
5,O=C(NC1CCCCC1)C(c1ccc2ncccc2c1)N(Cc1ccc2c(c1)OCO2)C(=O)c1cccs1 (centres undefined),-4% (inactive)
6,O=C(NC1CCCCC1)C(c1ccc2ncccc2c1)N(Cc1ccco1)C(=O)c1ccc2c(c1)OCCO2 (centres undefined),14.1% (inactive)
7,COc1ccc(CN(C(=O)c2nsc(Cl)c2Cl)C(C(=O)NC2CCCCC2)c2ccc(OC)cc2)cc1 (centres undefined),-2.1% (inactive)
8,O=C(NC1CCCCC1)C(c1ccc2ncccc2c1)N(Cc1ccccc1)C(=O)c1cccs1 (centres undefined),-2.1% (inactive)
9,O=C(NC1CCCCC1)C(c1ccc2ncccc2c1)N(Cc1cccs1)C(=O)c1cccs1 (centres undefined),-8.2% (inactive)
10,OC(C#CCN1CCOCC1)(c1ccccc1)C1CC1 (centres undefined),-0.9% (inactive)
11,COc1ccc(C(CC(=O)O)NC(=O)Cc2ccccc2)cc1OC (centres undefined),-3% (inactive)
12,C=CCOc1ccc(C2CC(C)=NN2c2ccccc2)cc1 (centres undefined),6.2% (inactive)
13,Cc1ccc2c(c1)nnn2C1CCN(CC(=O)NCc2ccccc2F)CC1,3.5% (inactive)
14,COc1cc(C(C#N)N2N=C(c3ccccc3)CC2c2ccccc2)ccc1O (centres undefined),0.2% (inactive)
15,CN(C)c1nc(N/N=C/c2ccccc2O)nc(Nc2ccc(F)cc2)n1,-6.9% (inactive)
16,Fc1cccc(Cc2noc(CN3CCC(c4ccncc4)CC3)n2)c1,1.8% (inactive)
17,O=C(COc1ccc(Cl)cc1Cl)NCCCCc1ccccc1,-2.7% (inactive)
18,CS(=O)(=O)N1CCCC(C(=O)NCc2ccc(F)cc2)C1 (centres undefined),0.6% (inactive)
19,CC(=O)Nc1sc2c(c1C(c1ccccn1)N1CCN(C)CC1)CCCC2 (centres undefined),-0.7% (inactive)
